TbPYK inhibitor: qHTS of Trypanosoma Brucei Inhibitors; pyruvate kinase (Trypanosoma brucei), Q57TT1; 410,000 compounds, 0.12% hits; TbPYK enzyme, Kinase-Glo Plus ATP luminescence, 45 min; AID 624173, 2012; Potency, µM (highest dose often 76.8 µM), without a hit: at the highest dose activity, negative = inhibition, actives largely listed as inhibitors; note: potency is the fitted concentration of half-maximal effect; % is set by controls: 0 for no effect and ±100 for the full control effect; nearly all actives have a fitted effect of over 50% in size
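Readout: single end-point luminescence (Kinase-Glo Plus, 10 min). Reaction conditions were TbPYK/substrate plus 130 uM ADP, 45 min at RT, pH 7.2 TEA buffer. No-enzyme wells served as controls, and data were normalized before concentration-response fitting.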
Sm TGR inh: qHTS Assay for the Inhibitors of Schistosoma Mansoni Peroxiredoxins. Schistosoma mansoni thioredoxin glutathione reductase (TGR), Q962Y6. purified TGR, DTNB reduction, TNB absorbance 405 nm. Potency, µM (highest dose often 114 µM), for inactives: at the top dose activity change, negative = inhibition, usual class: inhibitors. 360,000 compounds, 3% hits. AID 485364, 2010; note: potency is the fitted concentration of half-maximal effect; % is set by controls: 0 for no effect and ±100 for the full control effect; nearly all actives have a fitted effect of over 60% in size
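First, TGR (20 nM dispensed) and NADPH were mixed with compound. Second, a 15 min room-temperature incubation followed. Third, further NADPH and then DTNB were added to start the reaction. Finally, TNB absorbance was monitored kinetically.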
CHX counter: Cycloheximide Counterscreen for Small Molecule Inhibitors of Shiga Toxin; max response, %; cell reporter, cycloheximide protein synthesis inhibition counterscreen; 300,000 compounds, 12% hits; in the data active = max response mostly above about 13%, no sharp cut-off; inactive = mostly below about 14%; note: read at 38.3 µM for the half of the compounds with a filed dose; 0% is about no effect
LmPK inhibitor: qHTS Assay for Inhibitors of Leishmania Mexicana Pyruvate Kinase (LmPK) | Q27686 | purified LmPK, Kinase-Glo ATP luminescence, 1 h | Potency, µM (doses to about 57.5 µM), without a hit: top-dose activity change, negative = inhibition, hits mostly inhibitors | 290,000 compounds, 0.37% hits | AID 1721, 2009; note: potency is the fitted concentration of half-maximal effect; % is set by controls: 0 for no effect and ±100 for the full control effect
Target sequence (Q27686 whole entry, looked up): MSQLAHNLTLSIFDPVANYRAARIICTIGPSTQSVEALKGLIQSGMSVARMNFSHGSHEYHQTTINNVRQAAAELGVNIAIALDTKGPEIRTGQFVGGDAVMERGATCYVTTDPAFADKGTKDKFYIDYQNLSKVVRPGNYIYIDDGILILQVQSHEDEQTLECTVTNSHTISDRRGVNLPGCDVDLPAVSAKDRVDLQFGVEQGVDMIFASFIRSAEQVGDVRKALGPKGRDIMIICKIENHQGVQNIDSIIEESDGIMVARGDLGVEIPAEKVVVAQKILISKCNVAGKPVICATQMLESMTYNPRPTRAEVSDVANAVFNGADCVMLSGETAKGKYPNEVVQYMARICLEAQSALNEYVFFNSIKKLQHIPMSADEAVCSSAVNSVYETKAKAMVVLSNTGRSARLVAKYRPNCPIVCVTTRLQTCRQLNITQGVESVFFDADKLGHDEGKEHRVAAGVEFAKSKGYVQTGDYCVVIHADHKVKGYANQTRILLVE
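Pyruvate kinase activity monitored as ATP production (luciferase luminescence). Conditions: 0.1 nM enzyme, 0.5 mM PEP, 0.1 mM ADP, 1 h, RT; normalized against uninhibited and no-enzyme wells.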
Giardia FBPA inh: qHTS Assay for Inhibitors of Fructose-1,6-bisphosphate Aldolase from Giardia Lamblia. A8B2U2. purified Giardia FBPA. Potency, µM (doses to about 59.6 µM), inactives show at the highest dose activity, negative = inhibition, most hits filed as inhibitors. 290,000 compounds, 0.71% hits; note: potency is the fitted concentration of half-maximal effect; % is set by controls: 0 for no effect and ±100 for the full control effect; nearly all actives have a fitted effect of over 55% in size
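40 nM FBPA preincubated 10 min at RT with compound (up to 57.5 uM final), then substrate plus GAPDH/TPI/NAD/arsenate coupling and diaphorase/resazurin added. Fluorescence read after 20 min at RT, 525/598 nm.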
Shiga toxin inh: A qHTS for Small Molecule Inhibitors of Shiga Toxin; Vero cells, Shiga toxin protein synthesis inhibition reporter; inhibition, % at 38.7 µM; 290,000 compounds, 9.2% hits; AID 2315, 2010; in the data active = inhibition mostly above about 28%, no sharp cut-off; inactive = mostly below about 43%; note: 0% is about no effect
Starred values were filed as active, the others as inactive; ? = inconclusive; . = no result given; + = active, no number; [ ] = dose if it differs, or a comment. The sample as a whole holds a higher share of hits than the screen did. Unless noted, calls come from the whole dose curve; as a rule, active = well fitted curve in the direction sought with a large enough effect; inconclusive = small, poorly fitted or top-dose-only effect, or another doubt; inactive = no such curve, though single readings can be large; an effect the other way counts as inactive or inconclusive.

SMILES	TbPYK inhibitor	Sm TGR inh	CHX counter	LmPK inhibitor	Giardia FBPA inh	Shiga toxin inh
Cc1cn2c(=O)cc(COc3cccc(NC(=O)c4ccccc4Cl)c3)nc2s1	3%	-8%	.	.	.	.
O=C(c1ccccn1)N1CCCC(N2CCN(c3ccccc3)CC2)C1 (centres undefined)	-3%	-29%	-2	-1%	.	6
O=C(O)c1ccc2nc(-c3cc4cccc(O)c4oc3=O)[nH]c2c1	20µM*	-27%	.	.	.	.
Cc1ccc(NCc2nc3ccccc3n2CCOc2ccccc2)cc1	-7%	-15%	76*	2%	-23%	121*
NNc1nc2c(-c3cccc(C(F)(F)F)c3)nnn2c2ccccc12	-6%	37%	15*	-9%	-28%	53*
O=C(COC(=O)/C=C/c1ccccc1)NCCC1=CCCCC1	-1%	9%	8	2%	2%	-5
N/C(=N\OC(=O)Cc1ccccc1[N+](=O)[O-])c1ccccn1	-5%	.	49*	-4%	0%	139*
COc1ccc(C2SCCN2C(=S)Nc2ccc(Cl)cc2)cc1 (centres undefined)	-1%	3%	29*	1%	-12%	24
CCc1ccc(C(=O)c2cn(CC(=O)NCCc3ccccc3)c3nc(C)ccc3c2=O)cc1	5%	-1%	.	.	.	.
O=C(O)c1ccc(Cn2cnc3cccnc32)cc1	?	50µM*	-3	-1%	?	-11
CC(=O)OCC(=O)[C@@]1(O)CCC2C3CCC4=CC(=O)CC[C@]4(C)C3=CC[C@@]21C (some centres undefined)	0%	.	.	.	.	.
NC(COCc1ccccc1)c1csc(Nc2cc(NCCCO)ncn2)n1 (centres undefined)	-11%	.	.	.	.	.
O=C(COc1ccc(Br)cc1CO)Nc1ccc(F)cc1	-2%	-2%	9.1*	3%	3%	35
CCCS(=O)(=O)N1CCc2ccc(NC(=O)c3ccccc3Cl)cc2C1	-6%	-2%	10	4%	-6%	.
Cc1ccc(NNC(=O)c2c(C)noc2C)cc1Cl	1%	?	-1	-2%	-5%	-4
C[C@H]1CN([C@@H](C)CO)C(=O)CCCn2nncc2CO[C@@H]1CN(C)Cc1ccccc1C(F)(F)F	1%	.	.	.	.	.
COc1ccc2c(c1O)C(=O)c1ccccc1C2=O	.	-1%	5	-7%	4%	1
Cc1cc(C(=O)CSc2nc3ccccc3o2)c(C)n1C1CC1	1%	-5%	53*	-1%	-8%	27*
Cc1ccccc1C(=O)Nc1nnc(SC(C)C)s1	-3%	-1%	30*	-14%	-1%	78
COc1ccc(S(=O)(=O)Nc2cccc(-c3ccc(N4CCCC4)nn3)c2)cc1F	0%	8%	.	.	.	.
Cc1ccc(S(=O)(=O)Cc2ccc(C(=O)O)o2)cc1	5%	22µM*	-6	25%	1%	39
COc1ccccc1-c1nnc(C2CCN(C(=O)c3cccc(Cl)c3)CC2)o1	-6%	-5%	.	.	.	.
NCCSC1CC(=O)N(c2ccc(F)cc2)C1=O (centres undefined)	0%	?	8.3*	-5%	?	30
Cc1ccc2c(c1)[nH]c1c(=O)n(Cc3ccco3)cnc12	-19%	1%	21*	0%	8%	35
O=C(N/N=C/c1cccc([N+](=O)[O-])c1O)c1cccs1	6%	-5%	38*	-16%	?	+
SMILES	TbPYK inhibitor	Sm TGR inh	CHX counter	LmPK inhibitor	Giardia FBPA inh	Shiga toxin inh
Cc1nc(N2CCN(S(=O)(=O)c3ccccc3C#N)CC2)c2c(-c3ccccc3)csc2n1	-1%	-1%	.	.	.	.
O=C1c2ccccc2NC(c2ccc(O)cc2)N1c1ccccc1 (centres undefined)	-1%	-1%	36*	-1%	3%	58*
CC(C)(C)C1CCc2onc(C(=O)Nc3cnn(Cc4ccc(F)cc4)c3)c2C1 (centres undefined)	-4%	15%	-3	7%	9%	-13
COc1ccc(CCC(=O)Nc2ccc(-c3noc(-c4ccc(OC)c(OC)c4)n3)cc2)cc1	-7%	6%	11	5%	?	14
Cc1ccc(Cl)cc1NC(=O)CCCn1c(=O)c2cccn2c2ccccc21	-2%	?	.	.	.	.
CC(=O)c1ccc(NC(=O)c2ccc3c(c2)N(Cc2cccc(Cl)c2)C(=O)c2ccccc2S3(=O)=O)cc1	0%	3%	.	.	.	.
N#Cc1ccccc1N1CCN(C(=O)c2ccc(NC(=O)c3ccc(Br)o3)cc2)CC1	-5%	28µM*	.	.	.	.
O=C1NC(=O)C(=Cc2csc3ccccc23)C(=O)N1	?	-18%	-1	3%	?	-6
O=C(NC1CCCCC1)C(c1ccncc1)N(Cc1ccc2c(c1)OCO2)C(=O)C(F)(F)F (centres undefined)	-9%	45µM*	-2	-3%	?	-3
Cc1ccc(CNC(=O)c2ccc(Br)o2)cc1	-4%	-4%	20*	2%	-7%	75
Cc1cc(=O)oc2cc(NC(=O)CC(N)C(=O)O)ccc12 (centres undefined)	.	.	-4	.	-13%	-4
O=C1CCCC(O)=C1N=Nc1ccc2c(c1)OCO2	-7%	-1%	76*	?	-6%	48*
COc1ccc(NC(=O)C2Cc3c(-c4ccc5c(c4)OCO5)ccnc3O2)cc1OC (centres undefined)	-1%	.	.	.	.	.
CCc1ccc(NC(=O)CCCc2nnc3n(CC(C)C)c(=O)c4sccc4n23)cc1	4%	6%	.	.	.	.
COC(=O)c1ccccc1NC(=O)c1noc2c1CCCC2	2%	-1%	-3	-1%	-1%	21
CCOC(=O)Cc1c(C)c2c(O)cc(O)cc2oc1=O	-8%	0%	0	-2%	-4%	24
O=C(c1ccco1)c1cn(Cc2ccccc2)c2ccccc12	4%	-3%	38*	1%	0%	77*
CCCCN(CC)C(=O)c1ccc(Cl)cc1	0%	22%	-5	0%	1%	-3
CC(C)CN1CCC(=O)N([C@H](CSc2ccc(Br)cc2)Cc2ccccc2)CC1	4%	6.3µM*	-2	-3%	0%	-5
CC(C)(C)c1cc(OC(=O)c2ccncc2)ccc1O	-12%	-22%	-2	2%	2%	-4
CCc1nnc(NC(=O)OCc2ccccc2)s1	-5%	9%	20*	0%	-1%	60*
COc1cccc(-c2noc(CCCC(=O)NC3CCCC3)n2)c1	-5%	-19%	15*	-2%	-7%	4
C=CCn1c(NCc2c[nH]c3ccccc23)nc2ccccc21	-4%	-7%	17*	2%	0%	27*
CCOC(=O)c1cc(NC(=O)COC)ccc1O	.	9%	1	3%	2%	-21
Cc1ccc(OCc2ccc(C(=O)N3CCCC3)o2)c([N+](=O)[O-])c1	0%	-21%	18	0%	8%	24

Compound activity (PubChem)
